“And” between values parts separate entries of the source, which are not always exact repeats. Equal entries are not always repeated. Records with an inconclusive call do not appear. Some structures have more than one record in an assay (separate samples or runs), and their calls can disagree. The source made the active and inactive calls. How the source made its calls: active means hit-call score of the fitted dose curve at least 0.9, where 1 is the maximum; inconclusive means response in the unintended direction; inactive means score below 0.9.
Columns and labels:
[1] = ATG_XTT_Cytotoxicity: Cytotoxicity Assessment in the Attagene TRANS-FACTORIAL HepG2 Assay (AID 2283584)
In short: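 HepG2 human liver cells, transiently transfected with multiple GAL4-UAS reporter units, were dosed and read at 24 h by XTT as cell number. Loss of signal was fitted relative to DMSO negative control baseline.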

[2] = TOX21_p53_BLA_p2_viability: Viability Assessment in the Tox21 HCT-116 p53 Agonism Beta-lactamase Assay, Phase 2 (AID 2283591);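 further: compound exposure lasted 16 h at 37 °C; actives lower the ATP signal meaning cytotoxicity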
In short: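 HCT116 p53-bla cells, 4000/well, dosed after 5 h plating (217-fold dilution of DMSO stocks) and incubated 16 h at 37C. Viability taken as cellular ATP by CellTiter-Glo luminescence after 30 min RT; signal loss marks cytotoxicity.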

[3] = target: Cellular tumor antigen p53 (Homo sapiens) (UniProt P04637); test: TOX21_p53_BLA_p2_ratio: Tox21 HCT-116 p53 Agonism Beta-lactamase Assay, Ratio, Phase 2 (AID 2283592)
Sequence of Cellular tumor antigen p53 (Homo sapiens) (P04637 whole entry, looked up): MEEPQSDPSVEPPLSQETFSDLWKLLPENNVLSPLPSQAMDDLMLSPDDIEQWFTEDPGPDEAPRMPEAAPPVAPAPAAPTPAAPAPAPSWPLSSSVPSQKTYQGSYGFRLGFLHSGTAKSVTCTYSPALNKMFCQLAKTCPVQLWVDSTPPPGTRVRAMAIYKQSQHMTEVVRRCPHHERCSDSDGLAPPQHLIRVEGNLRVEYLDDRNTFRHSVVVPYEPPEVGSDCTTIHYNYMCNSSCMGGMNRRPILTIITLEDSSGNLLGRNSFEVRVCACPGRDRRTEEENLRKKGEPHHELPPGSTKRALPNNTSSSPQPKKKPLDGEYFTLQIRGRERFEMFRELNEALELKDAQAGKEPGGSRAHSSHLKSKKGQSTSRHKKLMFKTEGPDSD
In short: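 HCT116 cells carrying a p53-responsive beta-lactamase reporter were plated, incubated 5 h at 37C, then dosed with compounds in DMSO (217-fold dilution) for 16 h. CCF4-AM substrate was added for 2 h at room temperature; the 460/530 nm emission ratio gave gain-of-signal activity relative to DMSO.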

[4] = TOX21_p53_BLA_p3_viability: Viability Assessment in the Tox21 HCT-116 p53 Agonism Beta-lactamase Assay, Phase 3 (AID 2283593);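 further: cells exposed to compound for 16 h before reading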
In short: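 HCT116 cells, 4000/well, dosed 5 h after plating by pin transfer (217-fold dilution from DMSO stock) and incubated 16 h at 37C, 5% CO2. Viability read as ATP luminescence with CellTiter-Glo after 30 min at room temperature.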

[5] = target: Cellular tumor antigen p53 (Homo sapiens) (UniProt P04637); test: TOX21_p53_BLA_p3_ratio: Tox21 HCT-116 p53 Agonism Beta-lactamase Assay, Ratio, Phase 3 (AID 2283596)
In short: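 HCT116 p53-bla cells (4000/well) given compound in DMSO (217-fold dilution) after 5 h, incubated 16 h at 37C. CCF4-AM substrate 2 h at room temperature; 460/530 nm emission ratio, gain fitted against DMSO.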

[6] = TOX21_p53_BLA_p4_viability: Viability Assessment in the Tox21 HCT-116 p53 Agonism Beta-lactamase Assay, Phase 4 (AID 2283597);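 further: hits lower the luminescence signal meaning cytotoxicity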
In short: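 HCT116 p53-bla cells (4000/well) rested 5 h at 37C, then received compounds in DMSO (217-fold dilution) for 16 h at 37C, 5% CO2. CellTiter-Glo was added after the CCF4-AM read, and luminescence was read after 30 min at room temperature.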

[7] = target: Cellular tumor antigen p53 (Homo sapiens) (UniProt P04637); test: TOX21_p53_BLA_p5_ratio: Tox21 HCT-116 p53 Agonism Beta-lactamase Assay, Ratio, Phase 5 (AID 2283599)
In short: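 HCT-116 p53-bla cells (4000/well) plated 5 h, dosed with compound (217-fold DMSO dilution) for 16 h at 37 C; CCF4-AM substrate 2 h at room temperature. Activity is the 460/530 nm emission ratio (405 nm excitation), fitted in gain-of-signal direction versus DMSO.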

Measured: AC50

CCC(CC)CO
inactive: [1]

NC(N)=NC(N)=NCCc1ccccc1
active: [3] 20.4 µM | [5] 30.6 µM
inactive: [1] | [2] | [3] | [4] | [5] | [6] | [7]

CC1COC(=O)O1 (stereo not drawn)
not listed: [6] | [7]
inactive: all other assays above

CC(C)(C)c1ccc(S)cc1
inactive: [1] | [2]

CC(CO)(CO)[N+](=O)[O-]
inactive: [1]

Cc1ccc(C(C)(C)O)cc1
inactive: [1] | [2] | [3]

CC(O)COCC(C)O (stereo not drawn)
not listed: [7]
inactive: all other assays above

CN1CCc2cccc3c2[C@H]1Cc1ccc(O)c(O)c1-3
active: [3] 56.6 µM | [6] 35.5 µM and 44.9 µM
inactive: [1] | [2] | [3] | [4] | [5] | [6]

CCCCOCCOC(=O)c1ccccc1C(=O)OCCOCCCC
not listed: [7]
inactive: all other assays above

O=Cc1ccccc1O
inactive: all assays above

Reference: PubChem BioAssay (EPA / NIEHS)
